From PubChem BioAssay
USP30 inh – inhibitors of human USP30 deubiquitinase; AID 1645860; inhibition, % at 25 µM; Q70CQ3; purified USP30, Ub-rhodamine cleavage fluorescence; 47,000 compounds, 5.3% hits
USP28 inh – human USP28 deubiquitinase inhibition. purified USP28, Ub-rhodamine cleavage fluorescence, 30 min. inhibition, % at 25 µM. 47,000 compounds, 3% hits
USP17 inh – blocks human USP17 ubiquitin-rhodamine cleavage | A8MUK1 | purified USP17, Ub-rhodamine cleavage fluorescence, 3 h | inhibition, % at 50 µM | 47,000 compounds, 6.5% hits | AID 1645855
* hit, by the source's call. Hits are enriched below; roughly 11% of the tested compounds scored in any of these assays. Rule as the data show it: active = inhibition above about 30%; inactive = the rest.

Results for Cc1ccc(NC(=O)c2ccn(COc3ccccc3Cl)n2)nc1 ?
USP30 inh: 48*; USP28 inh: 19; USP17 inh: 33*

Results for COc1ccccc1NC(=O)C1CN(c2nc3ccccc3s2)C1 ?
USP17 inh: 38*

How did O=C(c1ccc2nc(C(F)(F)F)[nH]c2c1)N1CCN(c2ccccn2)CC1 do in these assays?
USP30 inh: 13; USP28 inh: 1; USP17 inh: 2

What do the screens show for `Cc1cccc(NC(=O)c2ccn(COc3ccc(F)cc3)n2)n1`?
USP30 inh: 4; USP28 inh: 10; USP17 inh: 17

Results for CC1Cc2ccccc2N1C(=O)COC(=O)c1ccc(C#N)cc1 (stereo unspecified) ?
USP30 inh: 0; USP28 inh: 0; USP17 inh: -27

Results for Cc1nnc(-c2cc(S(=O)(=O)NCc3ccccc3Cl)c[nH]2)o1 ?
USP30 inh: -6; USP28 inh: 5; USP17 inh: -10

What do the screens show for `Cc1ccc(S(=O)(=O)N2C(=O)CCC2C(=O)N2CCCC2)cc1` (stereo unspecified)?
USP17 inh: -2

What do the screens show for `Cc1ccc(-c2cc(-c3ccc(F)cc3)[nH]c(=O)c2C#N)cc1`?
USP17 inh: 67*

Results for O=C(COc1ccc(Cl)cc1)NCc1nnc(SCC(=O)NCc2ccc(F)cc2)o1 ?
USP30 inh: 27; USP28 inh: 7; USP17 inh: 1

How did O=C(Nc1ccc(Cl)cc1)C1CCN(c2nc3nc[nH]c(=O)c3s2)CC1 do in these assays?
USP30 inh: -5; USP28 inh: -7; USP17 inh: -5

How did CCCCc1ccc(N2C=NS(=O)(=O)c3cccnc32)cc1 do in these assays?
USP30 inh: 3; USP28 inh: 2; USP17 inh: 6

How did NC(=O)c1nc(-c2ccccc2O)nc2c1[nH]c(=O)n2CC1CCCO1 (stereo unspecified) do in these assays?
USP30 inh: -77; USP28 inh: -20; USP17 inh: -38

What do the screens show for `O=C(C[C@@H]1CCN2C[C@@H]1CCCOc1ccccc1CN(C(=O)c1cccnc1)CC2=O)N1CCOCC1`?
USP30 inh: 92*; USP28 inh: 86*; USP17 inh: 78*

Results for COc1ccc(-n2ccn3c(CCC(=O)NCc4ccc(F)cc4)nnc3c2=O)cc1 ?
USP30 inh: 17; USP28 inh: -2; USP17 inh: 69*

What do the screens show for `O=C(NC1CCCCC1)C(c1ccc(O)cc1)N(Cc1ccccc1)C(=O)c1ccc2c(c1)OCCO2` (stereo unspecified)?
USP30 inh: -21; USP28 inh: -4; USP17 inh: -3

Results for O=C(N[C@@H]1C[C@@H](Oc2cccc(F)c2)[C@H](O)[C@H]1N1CCCCC1)c1ncc[nH]1 ?
USP30 inh: -17; USP28 inh: -7

Results for O=C(N1CCOCC1)N1C[C@H](O)[C@H]2C[C@@H]1CC[C@H]2N1CCOCC1 ?
USP30 inh: -23; USP28 inh: -9; USP17 inh: -15

Results for CCOc1ccccc1NC(=O)C(OC(=O)c1ccc(OCC(=O)Nc2ccc(OC)cc2)c(OC)c1)c1ccccc1 (stereo unspecified) ?
USP30 inh: -81; USP28 inh: -11; USP17 inh: 19

What do the screens show for `O=C(Nc1cccc(F)c1)c1ccc(=O)n(CCN2CCOCC2)c1`?
USP30 inh: 12; USP28 inh: 5; USP17 inh: 1

What do the screens show for `Cc1ccc(-c2nc3c(c(=O)c4ccccc4n3C)c(=O)n2-c2ccc(F)cc2)cc1`?
USP30 inh: 7; USP28 inh: -2; USP17 inh: 43*

What do the screens show for `COc1ccc(Nc2cc(C(=O)N3CCN(c4ccccn4)CC3)c3ccccc3n2)cc1`?
USP30 inh: 0; USP28 inh: 1

What do the screens show for `Cc1c(C)n(Cc2ccccc2)c2ncnc(Sc3ccc(C(C)C)cc3)c12`?
USP30 inh: -13; USP28 inh: -9; USP17 inh: -17

What do the screens show for `COc1cccc(C2c3[nH]c4ccccc4c3C[C@H]3C(=O)N(c4ccccc4C(=O)NCC4CCCO4)C(=O)N23)c1` (stereo partly specified)?
USP30 inh: -284; USP28 inh: -30; USP17 inh: -37

What do the screens show for `COCCOC(=O)C1=C(C)Nc2nc3ccccc3n2C1c1cc(OC)c(OC)c(OC)c1` (stereo unspecified)?
USP30 inh: 7; USP28 inh: 2; USP17 inh: 34*

Results for O=C(c1ccn(-c2ccc3ccc(-c4ccccc4)cn23)n1)N1CCCC1 ?
USP30 inh: -468; USP28 inh: -136; USP17 inh: -84

How did Cc1ccc(NC(=O)Cn2c(-c3nc(C)no3)cccc2=O)c(C)c1 do in these assays?
USP30 inh: -24; USP28 inh: 11

How did CN(C)CCCN(C(=O)c1ccco1)c1nc2ccc(F)cc2s1 do in these assays?
USP30 inh: 4; USP28 inh: 8; USP17 inh: 3

Results for O=C(CSc1nnc2ccc3ccccc3n12)c1ccc(Cl)cc1 ?
USP30 inh: 28; USP28 inh: 10; USP17 inh: 16

How did CCC(C(=O)Nc1c2c(nn1-c1ccc(Cl)cc1)CS(=O)(=O)C2)c1ccccc1 (stereo unspecified) do in these assays?
USP30 inh: 12; USP28 inh: 0; USP17 inh: 38*

What do the screens show for `CC1=C(c2ccccc2)S(=O)(=O)N(CC(=O)Nc2ccc(C)c(F)c2)C1=O`?
USP30 inh: 25; USP28 inh: 10; USP17 inh: 8

What do the screens show for `O=C(COc1nc2ccccc2nc1N1CCOCC1)NCCc1ccc(F)cc1`?
USP17 inh: -16

Results for Cc1cn2c(S(=O)(=O)N3CCCCC3)c(C(C)C)nc2s1 ?
USP30 inh: -4; USP28 inh: -16; USP17 inh: -16

Results for C=C1CCC[C@]2(C)C[C@H]3OC(=O)C(CN[C@@H]4CONC4=O)[C@H]3CC12 (stereo partly specified) ?
USP17 inh: 1

Results for CCC(=O)N1c2ccccc2NC2=C(C(=O)CC(c3ccccc3OCc3ccccc3)C2)C1c1ccccc1 (stereo unspecified) ?
USP30 inh: 61*; USP28 inh: 9; USP17 inh: 36*

Results for Cc1nn(C)cc1C(=O)N1CCC(C2(C)CCCCN(CCc3ccccc3)C2=O)CC1 (stereo unspecified) ?
USP30 inh: 4; USP28 inh: -3; USP17 inh: -4

Results for CC1Cc2cc(S(=O)(=O)NCCN3CCCCCC3)ccc2N1C(=O)C1CC1 (stereo unspecified) ?
USP30 inh: 5; USP28 inh: 39*; USP17 inh: 2

Results for CC(C)C12CN3CC(C(C)C)(CN(C1)C3[C@@H](O)[C@H](O)[C@H](O)[C@@H](O)CO)C2=O (stereo partly specified) ?
USP30 inh: 30*; USP28 inh: 11; USP17 inh: 7

How did Cc1cc(=O)[nH]c(C2CN(C(=O)c3cccc4ncccc34)CCO2)n1 (stereo unspecified) do in these assays?
USP30 inh: 15; USP28 inh: 10; USP17 inh: 14

How did O=C(Oc1ccc(-c2cnc3ccccc3n2)cc1)c1ccc(F)cc1 do in these assays?
USP30 inh: -2; USP28 inh: -4; USP17 inh: 65*
